About 83,000 compounds went through this panel and 20% of them were active in at least one assay; those are over-represented in the sample as a whole.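 Assay: single dose, 48 h. Readout: percent growth (0 = no net growth; negative = cell death). Active: <10.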 Values without a mark were called inactive. The source made the active and inactive calls.
These compounds were tested on CCRF-CEM leukemia (assay: NCI-60 one-dose screen, 48 h (100 = growth as untreated, 0 = no growth, -100 = all killed)). Settings: 10 µM unless noted.

Row | SMILES | growth
1 | Cc1[nH]c(C2CC(c3ccc(C(F)(F)F)c(F)c3)=NN2c2ccccc2)c(C)c1C(=O)NCC(F)(F)F (stereo not given) | 79.4%
2 | O=P(O)(O)OCC1OC(n2cnc3c(NCc4ccco4)ncnc32)C(O)C1O (stereo not given) | -31.5% (active)
3 | CC(=O)Oc1ccc(OC(C)=O)c2ccccc12 | -6.08% (active)
4 | CCN(CC)c1ccc(/C=N/NC(=O)Cc2ccc(Nc3ccnc(C(F)(F)F)c3)cc2)c(O)c1 | 9.9% (active)
5 | CC1C(/C=N/NC(N)=S)C(C#N)(C#N)C1(C#N)C#N (stereo not given) | 96.5%
6 | CCOC(=O)c1ccccc1-c1c2ccc(=[N+](C)C)cc-2oc2cc(N(C)C)ccc12 | 30.3%
7 | O=C(c1c[nH]c2ccccc12)c1n[nH]c(=S)n1-c1cccc(Br)c1 | 90.6%
8 | COc1cccc(/C=C/C(=O)c2cccc(Nc3nc(Nc4ccccc4)nc(Nc4ccccc4)n3)c2)c1 | 43.8%
9 | COc1ccc(Cn2cc(C(=O)N=Nc3c(O)[nH]c4c(C)cccc34)nn2)cc1 | 82.8%
10 | CC1=C2[C@@H](CC1)[C@]1(C)O[C@@](C3CCCCC3)(C[C@H]1OC(=O)CO)[C@H]2OC(=O)/C=C/c1ccccc1 | 78.5%

The compounds below were run on MOLT-4 leukemia in the same assay as above. Settings: 10 µM unless noted.

Row | SMILES | growth
11 | CC1(C)[C@@H](O[C@@H]2OC[C@@H](O[C@@H]3O[C@H](CO)[C@@H](O)[C@H](O)[C@H]3O[C@@H]3OC[C@@H](O)[C@H](O)[C@H]3O)[C@H](O)[C@H]2O[C@@H]2O[C@H](CO)[C@@H](O)[C@H](O)[C@H]2O)CC[C@]2(C)[C@H]3CC[C@]45OC[C@@]6(CC[C@](C)(C=O)C[C@H]64)[C@H](O)C[C@@]5(C)[C@]3(C)CC[C@@H]12 | -53.5% (active)
12 | O=C(CCl)NNc1nccc(Nc2ccc(S(=O)(=O)Nc3ccncc3)cc2)n1 | 44%
13 | CS(=O)(=O)Nc1cc(-c2ccc3ncc(C#N)c(Nc4ccc(F)c(Cl)c4)c3c2)cnc1Cl | -22.5% (active)
14 | Cc1[nH]c(C2CC(c3ccc(C(F)(F)F)c(F)c3)=NN2c2ccccc2)c(C)c1C(=O)NCC(F)(F)F (stereo not given) | 58.3%
15 | O=P(O)(O)OCC1OC(n2cnc3c(NCc4ccco4)ncnc32)C(O)C1O (stereo not given) | 16%
16 | C=CN(C(=O)N1CCN(c2cc3c(cc2F)c(=O)c(C(=O)O)cn3C2CC2)CC1)c1nc(-c2ccc(OC)cc2)cs1 | 18%
17 | CC(=O)Oc1ccc(OC(C)=O)c2ccccc12 | -13.9% (active)
18 | O=C1c2ccccc2C(=O)c2c1cc1c(c2[N+](=O)[O-])OCO1 | 28.7%
19 | Cc1cccc2c1C[C@@]1(C2=O)C(c2ccc(C(C)(C)C)cc2)=NOS1=O (stereo not given in full) | 80.1%
20 | COc1cccc(Nc2ncnc3cc(NC(=O)CCl)ccc23)c1 | -31% (active)
21 | NC(N)=NS(=O)(=O)c1ccc(NC2=C(I)C(=O)c3ncccc3C2=O)cc1 | 103%
22 | Cc1c(CN)cc(-c2ccc(Cl)cc2)n1-c1ccccc1 | 82.3%
23 | O=C1Nc2ccccc2C1(c1c[nH]c2ccccc12)c1c[nH]c2ccccc12 | 46.7%
24 | CCn1c(-c2cc3c([nH]c4ccccc43)c(-c3cccc(O)c3)n2)n[nH]c1=S | 25.6%
25 | CCN(CC)c1ccc(/C=N/NC(=O)Cc2ccc(Nc3ccnc(C(F)(F)F)c3)cc2)c(O)c1 | 10.4%
26 | COc1ccc2c(c1)c(-c1nc(-c3c[nH]c4ncccc34)cs1)cn2CCCN1CCOCC1 | -1.04% (active)
27 | CNC(C)[C@H]1CCC2C3CC=C4C(=O)[C@@H](NC(=O)C=C(C)C)CC[C@]4(C)C3CC[C@@]21C (stereo not given in full) | -55.8% (active)
28 | CN(Cc1ccccc1)c1nc(Cl)c(C2CC(c3ccccc3)=NN2c2ccccc2)s1 (stereo not given) | 97.1%
29 | N#CC1=C(N)Oc2ccc3ccccc3c2C1c1ccc([N+](=O)[O-])cc1 (stereo not given) | 68.6%
30 | COc1ccc(C(=O)Cn2c(C(=O)c3ccc(OC)cc3)nc3ccccc32)cc1 | 15.6%

Row | SMILES | growth
31 | CC1C(/C=N/NC(N)=S)C(C#N)(C#N)C1(C#N)C#N (stereo not given) | 88.8%
32 | O=C(Cc1ccc(/C=C/C(=O)c2ncc[nH]2)cc1)Nc1cc(C(F)(F)F)cc(C(F)(F)F)c1 | 67.7%
33 | CCOC(=O)c1ccccc1-c1c2ccc(=[N+](C)C)cc-2oc2cc(N(C)C)ccc12 | 31.5%
34 | CCN1C(=O)N(CC)C2C1NN=c1s/c(=C\c3ccc(C(F)(F)F)cc3)c(=O)n12 (stereo not given) | 10.9%
35 | Cc1nn(-c2ccccc2)c(N)c1N=C1NC(=O)/C(=C/c2ccc(Br)cc2)S1 | 80.8%
36 | O=C(c1c[nH]c2ccccc12)c1n[nH]c(=S)n1-c1cccc(Br)c1 | 90.2%
37 | Cc1ccc(/C=C/C(=O)Nc2ncc(Cc3ccc(F)cc3)s2)o1 | 35%
38 | O=C1/C(=C\c2cccc3nccnc23)SC(=S)N1CCc1ccc(O)cc1 | 93.1%
39 | COc1cccc(/C=C/C(=O)c2cccc(Nc3nc(Nc4ccccc4)nc(Nc4ccccc4)n3)c2)c1 | 58.8%
40 | C=C1C(=O)O[C@H]2[C@H]1CC/C(COC(=O)c1cc3cc(Cl)ccc3[nH]1)=C\CC[C@@]1(C)O[C@@H]21 | -21% (active)
41 | COc1ccc(Cn2cc(C(=O)N=Nc3c(O)[nH]c4c(C)cccc34)nn2)cc1 | 83.5%
42 | NC(=O)c1cnc(Nc2cccc(N)c2)nc1NCCCNC(=O)C1CCC1 | 26.1%
43 | CC1=C2[C@@H](CC1)[C@]1(C)O[C@@](C3CCCCC3)(C[C@H]1OC(=O)CO)[C@H]2OC(=O)/C=C/c1ccccc1 | 67.9%
44 | O=C(Nc1cnc(Nc2ccc(N3CCOCC3)nc2)nc1Oc1ccc(C(F)(F)F)cc1)c1ccncc1 | 101%
45 | Cc1c2cccnc2c(C)c2c1c1cc(CO)ccc1n2C | 22.9%
46 | CCN1CCN(CC(=O)Nc2ccc(-c3cn4c(n3)sc3cc(Oc5ccnc(C(=O)NC)c5)ccc34)cc2)CC1 | 60.6%
47 | COc1cc(OC)c2sc(-c3ccc(-n4cncc4-c4cc(OC)c(OC)c(OC)c4)cc3)nc2c1 | 32.1%
48 | Ic1ccccc1I | 101%
49 | CCC1S/C(=N\N=C(\C)c2cc3cc(Cl)ccc3o2)N(c2ccccc2)C1=O (stereo not given) | 36.4%
50 | CN(CCCNC(=O)CCOCCOCCOCCNC(=O)Cc1ccc2ccc3cccc4ccc1c2c34)CCCNc1cc(-c2ccc3ccccc3c2)nc2ccccc12 | -83.7% (active)

— PubChem BioAssay (NCI)
